# Results taken from PubChem BioAssay.
# For part of these data: Measured potencies and affinities stand elsewhere. Active and inactive are the calls of the source.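 Rule for the calls, unless noted: active = normalized viability below 100% at a tested concentration; inactive = the rest.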
# Columns and labels:
# [1] = target: 6-phosphogluconate dehydrogenase, decarboxylating (Homo sapiens) (UniProt P52209); test: 6PGD enzyme inhibitors, primary screen, biochemical, human, recombinant enzyme, NADPH absorbance (AID 1159550;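 active = at least 20% inhibition of 6-phosphogluconate dehydrogenase activity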); settings: recombinant 6PGD, NADPH absorbance 341 nm; at 10 µM; stronger effect = higher value
# Chain of 6-phosphogluconate dehydrogenase, decarboxylating (Homo sapiens) (P52209 whole entry, looked up): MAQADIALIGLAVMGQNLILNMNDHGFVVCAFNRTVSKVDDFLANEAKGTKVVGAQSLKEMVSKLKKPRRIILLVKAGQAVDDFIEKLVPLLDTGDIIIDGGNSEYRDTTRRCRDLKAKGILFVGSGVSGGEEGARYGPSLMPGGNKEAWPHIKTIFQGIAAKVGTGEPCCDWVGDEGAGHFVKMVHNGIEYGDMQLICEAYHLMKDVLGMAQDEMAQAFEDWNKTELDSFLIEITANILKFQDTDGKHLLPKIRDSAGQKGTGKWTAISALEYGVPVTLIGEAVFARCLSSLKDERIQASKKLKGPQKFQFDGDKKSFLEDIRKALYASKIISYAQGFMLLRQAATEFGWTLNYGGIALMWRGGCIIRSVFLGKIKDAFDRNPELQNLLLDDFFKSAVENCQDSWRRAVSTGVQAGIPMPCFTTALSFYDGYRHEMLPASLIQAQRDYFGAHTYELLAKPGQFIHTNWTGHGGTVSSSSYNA
# [2] = differential killing of epithelial or mesenchymal cells, primary screen, imaging, PC-3E GFP, TEM4-18 mCherry, co-culture (AID 1345086;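 active = compounds killing one labelled cell type while sparing the other, by normalised counts and ratio limits, not self-fluorescent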;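 for all read-outs here: cells exposed to compound for 72 h before imaging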;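 for red/green cell ratio (normalised): normalised mesenchymal count divided by normalised epithelial count so high means epithelial killing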); settings: imaging cell counts, at 1 µM; for red/green cell ratio (normalised): actives lie on both sides, counts scaled to control wells, 1 = unselective
# [3] = sensitizers of A549 cells to miR-34 induction, primary screen, imaging, A549 dox-inducible miR-34, nuclei and caspase counts (AID 1347080;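 active = compounds whose cell count with miR-34 switched on is under 0.7 times the count with it off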); settings: A549 miR-34 inducible, Hoechst nuclei count, 48 h
# [4] = survival rescue of mitochondrial mutant cells in low glucose, primary screen, MELAS cybrids, Rieske KO mouse fibroblasts, CellTiter-Glo (AID 1508586;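 active = mean z-score across replicates of 1.96 or higher in either the MELAS or the Rieske mutant cell line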;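 note: z relative to plate mean and SD of compound and empty wells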)
# [5] = ovarian cancer cell viability with rucaparib, profiling panel, oncology-focused library, rucaparib conditional (AID 1508598); settings: patient-derived ovarian cancer cells, CellTiter-Glo viability, 144 h, stronger effect = lower value
# [6] = target: Mitogen-activated protein kinase 7 (Homo sapiens) (UniProt Q13164); test: ERK5 transactivation activators in reporter cells, primary screen, cell-based, HTS (AID 1508626;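 active = luciferase signal above three times the same-plate solvent-only control wells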;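 note: luciferase driven by Gal4-ERK5 fusion binding five Gal4 sites before minimal TATA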); settings: HeLa Gal4-ERK5 transactivation, 18 h, at 5 µM, stronger effect = higher value
# Chain of Mitogen-activated protein kinase 7 (Homo sapiens) (Q13164 whole entry, looked up, the tested form may be a part): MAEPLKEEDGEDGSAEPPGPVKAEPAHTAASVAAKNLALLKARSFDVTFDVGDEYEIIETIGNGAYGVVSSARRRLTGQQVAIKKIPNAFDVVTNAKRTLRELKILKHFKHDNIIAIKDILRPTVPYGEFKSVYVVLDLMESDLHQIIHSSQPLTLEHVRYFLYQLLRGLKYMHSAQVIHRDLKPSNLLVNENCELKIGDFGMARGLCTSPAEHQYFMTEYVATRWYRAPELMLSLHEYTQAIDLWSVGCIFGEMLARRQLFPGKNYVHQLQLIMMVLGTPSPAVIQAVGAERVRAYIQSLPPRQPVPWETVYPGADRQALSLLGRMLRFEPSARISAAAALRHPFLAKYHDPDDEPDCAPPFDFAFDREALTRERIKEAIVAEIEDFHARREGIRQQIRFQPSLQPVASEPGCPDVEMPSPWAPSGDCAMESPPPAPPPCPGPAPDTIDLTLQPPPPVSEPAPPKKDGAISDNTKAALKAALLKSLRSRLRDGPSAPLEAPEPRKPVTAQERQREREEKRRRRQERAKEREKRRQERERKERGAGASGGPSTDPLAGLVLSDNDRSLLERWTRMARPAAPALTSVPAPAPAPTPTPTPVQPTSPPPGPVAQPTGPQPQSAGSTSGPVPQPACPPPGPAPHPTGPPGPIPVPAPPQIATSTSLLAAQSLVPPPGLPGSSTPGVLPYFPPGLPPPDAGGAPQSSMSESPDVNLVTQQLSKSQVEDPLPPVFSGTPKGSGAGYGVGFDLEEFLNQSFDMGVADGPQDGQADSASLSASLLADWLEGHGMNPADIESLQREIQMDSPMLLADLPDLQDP
# [7] = target: NAD(+) hydrolase SARM1 (Homo sapiens) (UniProt Q6SZW1); test: SARM1 TIR NADase inhibitors, cell lysate, NAD-Glo luminescence (AID 1508614;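 active = compound whose remaining NAD level is above about 45 nM, limit read from the data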;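 note: higher remaining NAD means stronger inhibition of SARM1 NADase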); settings: SAM-TIR HEK293T lysate NADase, at 1 µM, stronger effect = higher value
# Chain of NAD(+) hydrolase SARM1 (Homo sapiens) (Q6SZW1 whole entry, looked up): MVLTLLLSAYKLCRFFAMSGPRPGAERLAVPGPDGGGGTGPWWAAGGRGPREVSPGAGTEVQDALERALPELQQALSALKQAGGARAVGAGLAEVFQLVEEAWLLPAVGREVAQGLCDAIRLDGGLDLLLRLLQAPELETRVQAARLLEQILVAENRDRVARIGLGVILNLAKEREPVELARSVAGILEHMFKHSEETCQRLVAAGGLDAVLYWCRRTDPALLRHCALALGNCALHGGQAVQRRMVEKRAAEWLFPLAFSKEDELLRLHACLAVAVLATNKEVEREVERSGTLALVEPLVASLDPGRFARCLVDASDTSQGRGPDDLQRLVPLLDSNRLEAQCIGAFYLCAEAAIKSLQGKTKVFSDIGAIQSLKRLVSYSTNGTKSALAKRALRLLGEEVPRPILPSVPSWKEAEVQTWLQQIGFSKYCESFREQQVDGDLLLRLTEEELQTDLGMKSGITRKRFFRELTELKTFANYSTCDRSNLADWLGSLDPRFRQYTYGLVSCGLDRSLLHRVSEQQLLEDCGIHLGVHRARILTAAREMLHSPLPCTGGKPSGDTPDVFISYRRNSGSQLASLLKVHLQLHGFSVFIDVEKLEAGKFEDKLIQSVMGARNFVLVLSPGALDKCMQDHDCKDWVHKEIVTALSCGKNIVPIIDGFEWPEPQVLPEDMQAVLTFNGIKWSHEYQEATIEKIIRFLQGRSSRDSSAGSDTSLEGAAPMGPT
# [8] = polyglutamine-triggered caspase-3 activation inhibitors, cell-based (AID 1583); settings: polyglutamine-induced caspase-3 activation, cell assay; stronger effect = higher value;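 tested at 10 µM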
# [9] = suppressors of polyQ aggregation in yeast, 75Q-TubU reporter (AID 1593); settings: Yeast 75Q polyglutamine aggregation reporter
# [10] = rescue of polyQ-huntingtin neuronal dysfunction in worms, whole organism, C. elegans mechanosensory neurons, N-terminal huntingtin (AID 1599); settings: touch response, stronger effect = higher value
# [11] = inhibitors of mitochondrial cytochrome c release, biochemical, purified mitochondria (AID 1603); settings: stronger effect = lower value;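 note: mouse liver mitochondria challenged with calcium chloride; signal normalized to the plate average as 100%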
# [12] = inhibitors of polyQ protein aggregation (AID 1604); settings: polyglutamine-induced protein aggregation inhibition assay; stronger effect = higher value; tested at 2.5 µM
# [13] = enhancers of glutamate uptake in motor neurons, MN-1 cell line (AID 1612); settings: MN-1 motor neuron cells, stronger effect = higher value;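 note: tested at 1 µM final; 0% = mean of DMSO vehicle wells on each plate; positive means more glutamate uptake than control and negative means less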
# [14] = reducers of polyQ inclusions in PC12 cells, cell-based, NGF-treated PC12, GFPQ80 (AID 1614); settings: PC12 NGF-treated GFP-polyQ80 inclusion reduction;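 note: lower means fewer inclusions and 0 means no inclusions at all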
# [15] = suppressors of polyglutamine aggregation in yeast, 75Q-TubH (AID 1616); settings: S. cerevisiae 75Q-TubH polyglutamine aggregation suppression; stronger effect = higher value
# [16] = phospholipid biosynthesis inhibitors in animal cells, primary screen, cell-based, LOPAC library, screen 4 (AID 1347384; call rule not given here); settings: phospholipid biosynthesis inhibition screen, at 10 µM
# [17] = viability rescue of complex I mutant cybrids, primary screen, cell-based, galactose medium, ATP luminescence (AID 1645843;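 active = z-score of at least 1.8 in each of two replicates, scored against plate mean and spread of sample wells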;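 note: positive z means more ATP and so rescue of galactose-driven cybrid death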); settings: complex I mutant cybrid cells, 72 h, stronger effect = higher value
# [18] = circadian clock period modulators, cell-based, LOPAC library, luminescence reporter (AID 2774; call rule not given here;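 note: values are relative to mean of DMSO wells on each plate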); settings: circadian reporter cells, at 7 µM, actives lie on both sides
# [19] = liver-stage malaria parasite growth inhibition, primary screen, cell-based, HepG2, luciferase luminescence, HepG2 viability (AID 624349; in the data active = parasite load remaining mostly below about 12%, no sharp cut-off; inactive = mostly above about 10%;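 note: 100% = mean of DMSO negative control wells on the same plate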); settings: P. berghei liver stage in HepG2, luciferase luminescence, concentration not given here; parasite load remaining: stronger effect = lower value; viability: measured here: HepG2 viability without parasites
# [20] = measured here: epithelial PC-3E GFP cell survival
# [21] = measured here: mesenchymal TEM4-18 mCherry cell survival
# [22] = stronger effect = lower value, cell number ratio, induced over uninduced
# [23] = measured here: relative caspase fold change +Dox/-Dox
# [24] = measured here: total cells with miR-34 induction, stronger effect = lower value
# [25] = measured here: total cells without miR-34 induction
# [26] = MELAS cybrid survival, CellTiter-Glo 48 h, stronger effect = higher value
# [27] = Rieske KO mouse fibroblast survival, CellTiter-Glo 72 h
smiles,measurement,setting,value
Cc1cc(O)c2c(c1)C(=O)c1cccc(O)c1C2=O,inhibition,[1],2.69% (inactive)
same,red/green cell ratio (normalised),[2],1.03 (inactive)
same,normalised cell number,[2]; [20],0.99
same,normalised cell number,[2]; [21],1.02
same,fold change,[3]; [22],0.938 (inactive)
same,fold change,[3]; [23],0.889
same,cell count,[3]; [24],10200
same,cell count,[3]; [25],10900
same,z-score,[4]; [26],-0.322 (inactive)
same,z-score,[4]; [27],0.837
same,viability,"[5]; at 0.000305 µM, OCI-C5x cells, with rucaparib 10 µM, 100% = cells with rucaparib alone",120% (inactive)
same,viability,"[5]; at 0.000305 µM, OCI-C5x cells, without rucaparib",106% (inactive)
same,viability,"[5]; at 0.000305 µM, OCI-P5x cells, with rucaparib 20 µM, 100% = cells with rucaparib alone",93.2% (active)
same,viability,"[5]; at 0.000305 µM, OCI-P5x cells, without rucaparib",92.5% (active)
same,viability,"[5]; at 0.00122 µM, OCI-C5x cells, with rucaparib 10 µM, 100% = cells with rucaparib alone",115% (inactive)
same,viability,"[5]; at 0.00122 µM, OCI-C5x cells, without rucaparib",113% (inactive)
same,viability,"[5]; at 0.00122 µM, OCI-P5x cells, with rucaparib 20 µM, 100% = cells with rucaparib alone",92.4% (active)
same,viability,"[5]; at 0.00122 µM, OCI-P5x cells, without rucaparib",95.7% (active)
same,viability,"[5]; at 0.00488 µM, OCI-C5x cells, with rucaparib 10 µM, 100% = cells with rucaparib alone",117% (inactive)
same,viability,"[5]; at 0.00488 µM, OCI-C5x cells, without rucaparib",112% (inactive)
same,viability,"[5]; at 0.00488 µM, OCI-P5x cells, with rucaparib 20 µM, 100% = cells with rucaparib alone",94.8% (active)
same,viability,"[5]; at 0.00488 µM, OCI-P5x cells, without rucaparib",102% (inactive)
same,viability,"[5]; at 0.0195 µM, OCI-C5x cells, with rucaparib 10 µM, 100% = cells with rucaparib alone",115% (inactive)
same,viability,"[5]; at 0.0195 µM, OCI-C5x cells, without rucaparib",103% (inactive)
same,viability,"[5]; at 0.0195 µM, OCI-P5x cells, with rucaparib 20 µM, 100% = cells with rucaparib alone",104% (inactive)
same,viability,"[5]; at 0.0195 µM, OCI-P5x cells, without rucaparib",104% (inactive)
same,viability,"[5]; at 0.0781 µM, OCI-C5x cells, with rucaparib 10 µM, 100% = cells with rucaparib alone",112% (inactive)
same,viability,"[5]; at 0.0781 µM, OCI-C5x cells, without rucaparib",113% (inactive)
same,viability,"[5]; at 0.0781 µM, OCI-P5x cells, with rucaparib 20 µM, 100% = cells with rucaparib alone",105% (inactive)
same,viability,"[5]; at 0.0781 µM, OCI-P5x cells, without rucaparib",107% (inactive)
same,viability,"[5]; at 0.313 µM, OCI-C5x cells, with rucaparib 10 µM, 100% = cells with rucaparib alone",102% (inactive)
same,viability,"[5]; at 0.313 µM, OCI-C5x cells, without rucaparib",104% (inactive)
same,viability,"[5]; at 0.313 µM, OCI-P5x cells, with rucaparib 20 µM, 100% = cells with rucaparib alone",101% (inactive)
same,viability,"[5]; at 0.313 µM, OCI-P5x cells, without rucaparib",109% (inactive)
same,viability,"[5]; at 1.25 µM, OCI-C5x cells, with rucaparib 10 µM, 100% = cells with rucaparib alone",114% (inactive)
same,viability,"[5]; at 1.25 µM, OCI-C5x cells, without rucaparib",118% (inactive)
same,viability,"[5]; at 1.25 µM, OCI-P5x cells, with rucaparib 20 µM, 100% = cells with rucaparib alone",111% (inactive)
same,viability,"[5]; at 1.25 µM, OCI-P5x cells, without rucaparib",109% (inactive)
same,viability,"[5]; at 5 µM, OCI-C5x cells, with rucaparib 10 µM, 100% = cells with rucaparib alone",121% (inactive)
same,viability,"[5]; at 5 µM, OCI-C5x cells, without rucaparib",114% (inactive)
same,viability,"[5]; at 5 µM, OCI-P5x cells, with rucaparib 20 µM, 100% = cells with rucaparib alone",97.2% (active)
same,viability,"[5]; at 5 µM, OCI-P5x cells, without rucaparib",108% (inactive)
same,luciferase signal,[6],64 AU (inactive)
CC(C)(C)NC[C@H](O)c1ccc(O)c(CO)c1,inhibition,[1],-0.348% (inactive)
same,red/green cell ratio (normalised),[2],0.77 (inactive)
same,normalised cell number,[2]; [20],1.2
same,normalised cell number,[2]; [21],0.92
same,fold change,[3]; [22],0.873 (inactive)
same,fold change,[3]; [23],1.01
same,cell count,[3]; [24],7950
same,cell count,[3]; [25],9100
same,z-score,[4]; [26],0.715 (inactive)
same,z-score,[4]; [27],-0.611
same,remaining NAD,[7],10 nM (inactive)
same,luciferase signal,[6],112 AU (inactive)
O=c1c2ccccc2oc2ccccc12,inhibition,[1],0.222% (inactive)
same,red/green cell ratio (normalised),[2],1.1 (inactive)
same,normalised cell number,[2]; [20],0.96
same,normalised cell number,[2]; [21],1.06
same,fold change,[3]; [22],0.991 (inactive)
same,fold change,[3]; [23],0.506
same,cell count,[3]; [24],7550
same,cell count,[3]; [25],7620
same,z-score,[4]; [26],-0.409 (inactive)
same,z-score,[4]; [27],-0.0965
same,luciferase signal,[6],64 AU (inactive)
O=c1cc(-c2ccccc2)oc2c(O)c(O)ccc12,inhibition,[8],17.3%
same,score,[9],0.23
same,rescue above control,[10],-0.88
same,cytochrome c release ratio,[11],0.65
same,inhibition of aggregation,[12],81.7%
same,glutamate uptake change,[13],0.12%
same,inclusion score,[14],1.5
same,aggregation suppression score,[15],0.00444
same,inhibition,[1],-53.2% (inactive)
same,red/green cell ratio (normalised),[2],0.99 (inactive)
same,normalised cell number,[2]; [20],0.99
same,normalised cell number,[2]; [21],0.98
same,fold change,[3]; [22],1.65 (inactive)
same,fold change,[3]; [23],0.979
same,cell count,[3]; [24],3960
same,cell count,[3]; [25],2390
same,outcome,[16],inactive
same,luciferase signal,[6],32 AU (inactive)
same,z-score,[17],-0.44 (inactive)
NCCCCN=C(N)N,period change,[18],0.06 h (inactive)
same,parasite load remaining,[19],166% (inactive)
same,viability,[19],87.2%
same,inhibition,[1],-2.27% (inactive)
same,red/green cell ratio (normalised),[2],0.84 (inactive)
same,normalised cell number,[2]; [20],1.01
same,normalised cell number,[2]; [21],0.85
same,fold change,[3]; [22],1.06 (inactive)
same,fold change,[3]; [23],2.32
same,cell count,[3]; [24],10300
same,cell count,[3]; [25],9670
same,outcome,[16],inactive
same,luciferase signal,[6],64 AU (inactive)
same,z-score,[17],0.245 (inactive)
